Source: PubChem BioAssay (EPA / NIEHS)
Results filed as inconclusive are left out. The source made the active and inactive calls. The calls were made as follows, unless noted: active = hit-call score of the fitted dose curve at least 0.9, where 1 is the maximum; inactive = score below 0.9.

What was measured:
[1] = molecular target: CCAAT/enhancer-binding protein beta (Homo sapiens) (UniProt P17676); assay: ATG_C_EBP_CIS: Attagene CIS-FACTORIAL HepG2 Assay for human CCAAT/Enhancer Binding Protein (C/EBP) beta (AID 2282927); conditions: HepG2 Attagene cis-factorial transcription factor reporter; actives raise or lower the signal
CCAAT/enhancer-binding protein beta (Homo sapiens), sequence (P17676 whole entry, looked up, the tested form may be a part): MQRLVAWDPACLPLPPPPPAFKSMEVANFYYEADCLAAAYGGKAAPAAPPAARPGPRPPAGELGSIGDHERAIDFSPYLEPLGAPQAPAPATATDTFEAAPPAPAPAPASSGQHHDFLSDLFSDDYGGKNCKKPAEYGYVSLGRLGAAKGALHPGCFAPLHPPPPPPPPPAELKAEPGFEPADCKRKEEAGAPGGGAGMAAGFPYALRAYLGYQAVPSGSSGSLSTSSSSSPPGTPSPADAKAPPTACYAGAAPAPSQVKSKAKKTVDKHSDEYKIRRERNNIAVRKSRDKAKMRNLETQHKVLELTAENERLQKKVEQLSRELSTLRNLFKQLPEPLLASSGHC
Outline: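 Endogenous C/EBPb-driven reporter transcripts measured in transfected human HepG2 cells at 24 h via RT-PCR and capillary electrophoresis of labelled fragments. Activity fitted in both directions relative to DMSO baseline.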

[2] = ATG_CMV_CIS: Attagene CIS-FACTORIAL HepG2 Assay for human CMV (Internal Marker) (AID 2282928); conditions: HepG2 CMV promoter reporter, transcription factor profiling; actives raise or lower the signal;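 also: endpoint acts as a background internal control marker rather than a target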
Outline: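 Readout: fluorescent reporter cDNA fragments separated by capillary electrophoresis after RT-PCR and HpaI cut. Cells: HepG2 carrying transfected cis-promoter reporter constructs, dosed 24 h. Endpoint serves as background internal-marker control, fit bidirectionally versus DMSO.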

[3] = ATG_DR4_LXR_CIS: Attagene CIS-FACTORIAL HepG2 Assay for human Liver X Receptor (LXR), DR4 submotif (AID 2282929); conditions: HepG2 Attagene DR4 cis-reporter, mRNA transcription; actives raise or lower the signal
Outline: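 Measures endogenous transcription factor activity via a DR4-driven reporter transcript in human HepG2 cells. Compounds incubated 24 h; mRNA quantified by RT-PCR and capillary electrophoresis, analysed as gain or loss of signal versus DMSO.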

[4] = ATG_AP_1_CIS: Attagene CIS-FACTORIAL HepG2 Assay for human Activator Protein 1 (AP-1) (AID 2282931); conditions: HepG2 Attagene cis-factorial AP-1 reporter mRNA; actives raise or lower the signal
Outline: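 Bidirectional concentration-response fitting against DMSO controls. Underlying signal: reporter mRNA from cis-promoter constructs in transiently transfected HepG2, measured after 24 h by RT-PCR and capillary electrophoresis.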

[5] = ATG_AP_2_CIS: Attagene CIS-FACTORIAL HepG2 Assay for human Activator Protein 2 (AP-2) (AID 2282932); conditions: HepG2 AP-2 cis-reporter, Attagene transcription factor profiling; actives raise or lower the signal
Outline: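 Transiently transfected HepG2 cells are exposed to chemical for 24 h. Reporter transcripts are then measured as fluorescence following RT-PCR and capillary separation, and gain- or loss-of-signal is fitted relative to DMSO.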

[6] = ATG_BRE_CIS: Attagene CIS-FACTORIAL HepG2 Assay for human Bone Morphogenetic Protein (BMP) Response Element (BRE) (AID 2282933); conditions: HepG2 BMP response element reporter, Attagene transcription factor profiling; actives raise or lower the signal
Outline: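 Fluorescence-labelled reporter cDNA fragments, separated by capillary electrophoresis, gave the signal for this component of a 52-readout multiplex. HepG2 cells were transfected, exposed to chemicals for 24 h, and compared with DMSO using bidirectional fitting.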

[7] = molecular target: Transcription factor E2F1 (Homo sapiens) (UniProt Q01094); assay: ATG_E2F_CIS: Attagene CIS-FACTORIAL HepG2 Assay for human E2F Transcription Factor 1 (AID 2282935); conditions: HepG2 Attagene cis-reporter, E2F reporter RNA transcripts; actives raise or lower the signal
Transcription factor E2F1 (Homo sapiens), sequence (Q01094 whole entry, looked up): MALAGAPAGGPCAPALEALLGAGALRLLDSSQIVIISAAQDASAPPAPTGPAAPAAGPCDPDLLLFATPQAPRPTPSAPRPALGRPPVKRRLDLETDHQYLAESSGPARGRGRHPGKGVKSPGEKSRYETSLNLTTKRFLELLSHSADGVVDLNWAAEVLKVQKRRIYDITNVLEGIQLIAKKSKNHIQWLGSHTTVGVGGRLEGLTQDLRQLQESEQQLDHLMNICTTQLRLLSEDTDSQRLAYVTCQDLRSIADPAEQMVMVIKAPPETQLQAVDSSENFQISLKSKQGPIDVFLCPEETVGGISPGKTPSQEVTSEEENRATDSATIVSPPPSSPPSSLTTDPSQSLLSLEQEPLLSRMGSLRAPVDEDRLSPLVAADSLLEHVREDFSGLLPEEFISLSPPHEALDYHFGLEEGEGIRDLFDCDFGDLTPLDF
Outline: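 Fluorescent RT-PCR products, digested with HpaI for 2 h at 37 C, are separated by capillary electrophoresis. Source RNA comes from transfected HepG2 cultures treated for 24 h.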

[8] = ATG_E_Box_CIS: Attagene CIS-FACTORIAL HepG2 Assay for human Enhancer Box (E-box) (AID 2282936); conditions: HepG2 E-box cis-reporter transcription, actives raise or lower the signal
Outline: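 Fluorescent reporter fragments separated by capillary electrophoresis gave the signal; mRNA came from HepG2 cells transfected with cis-element reporters and treated 24 h. Curves fitted bidirectionally relative to DMSO controls.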

[9] = ATG_M_61_CIS: Attagene CIS-FACTORIAL HepG2 Assay for M61 Transcription Factor (Internal Marker) (AID 2282937); conditions: HepG2 Attagene CIS-FACTORIAL M61 internal marker reporter; actives raise or lower the signal
Outline: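 Fluorescence from labelled cDNA fragments, separated by capillary electrophoresis, quantifies reporter induction. HepG2 cells bearing transiently transfected cis-promoter MRTUs were incubated with test chemical for 24 h; DMSO defined baseline for gain/loss fitting.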

[10] = ATG_EGR_CIS: Attagene CIS-FACTORIAL HepG2 Assay for human Early Growth Response 1 (EGR1) (AID 2282938); conditions: HepG2 Attagene CIS-FACTORIAL EGR reporter mRNA; actives raise or lower the signal
Outline: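 Cell-based multiplex transcription assay: HepG2 carrying transfected cis-element reporter units, 24 h chemical treatment. Fluorescence from capillary electrophoresis of RT-PCR products gives mRNA levels; fitting is bidirectional relative to DMSO.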

[11] = ATG_Ets_CIS: Attagene CIS-FACTORIAL HepG2 Assay for human Erythroblast Transformation Specific (ETS) (AID 2282941); conditions: HepG2 ETS cis-reporter transcription, actives raise or lower the signal
Outline: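 RT-PCR/capillary electrophoresis fluorescence read-out of reporter mRNA; HepG2 transient multi-reporter transfection; 24 h compound exposure; gain or loss of signal fitted bidirectionally relative to DMSO.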

[12] = ATG_GATA_CIS: Attagene CIS-FACTORIAL HepG2 Assay for human GATA Binding Protein (AID 2282944); conditions: HepG2 GATA cis-element reporter, Attagene multiplex mRNA; actives raise or lower the signal
Outline: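 Cells: HepG2, transiently transfected with cis-regulated reporter transcription units. Exposure: 24 h. Detection: RT-PCR plus capillary electrophoresis of FAM-labeled fragments. Analysis: bidirectional, DMSO as baseline.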

[13] = ATG_GLI_CIS: Attagene CIS-FACTORIAL HepG2 Assay for human Zinc Finger Protein GLI1 (AID 2282945); conditions: HepG2, Attagene cis-factorial reporter mRNA, GLI element; actives raise or lower the signal
Outline: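 Bidirectional curve fits relative to DMSO, using reporter mRNA levels from RT-PCR plus capillary electrophoresis. Cells were HepG2 transiently carrying cis-regulated reporter constructs, harvested 24 h after dosing.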

[14] = ATG_ISRE_CIS: Attagene CIS-FACTORIAL HepG2 Assay for human Interferon Regulatory Factor 1 (IRF1) binding to an Interferon-Stimulated Response Element (ISRE) (AID 2282948); conditions: HepG2 ISRE cis-reporter (Attagene), mRNA transcription readout; actives raise or lower the signal
Outline: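 Read-out: fluorescent RT-PCR products resolved by capillary electrophoresis, reporting endogenous transcription factor activity via ISRE-driven reporter mRNA in transfected HepG2 cells dosed for 24 h; gain or loss fitted relative to DMSO.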

[15] = ATG_M_32_CIS: Attagene CIS-FACTORIAL HepG2 Assay for M32 Transcription Factor (Internal Marker) (AID 2282949); conditions: HepG2 Attagene cis-factorial M32 reporter, mRNA; actives raise or lower the signal;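 also: background control marker of the multiplexed CIS panel rather than a real target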
Outline: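 Using DMSO as baseline, bidirectional curve fits were applied to reporter mRNA signals. These came from transiently transfected HepG2 cells exposed for 24 h, with RNA analysed by RT-PCR, FAM primer extension, HpaI digestion and CE.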

[16] = ATG_M_06_CIS: Attagene CIS-FACTORIAL HepG2 Assay for M06 Transcription Factor (Internal Marker) (AID 2282950); conditions: HepG2 Attagene CIS-FACTORIAL M06 internal marker reporter; actives raise or lower the signal
Outline: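 Measured 24 h post-dosing in transiently transfected HepG2 cells, this internal-marker endpoint reports reporter mRNA via RT-PCR with fluorescent primer extension and capillary electrophoresis. DMSO served as negative control and baseline for bidirectional fitting.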

[17] = ATG_MRE_CIS: Attagene CIS-FACTORIAL HepG2 Assay for human Metal Responsive Element (MRE) (AID 2282954); conditions: HepG2 MRE cis-reporter transcription, Attagene multiplex; actives raise or lower the signal
Outline: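 Multiplexed cis-reporter assay in human HepG2 liver cells, 24 h incubation with test chemical. Reporter transcripts measured by RT-PCR and capillary electrophoresis; values from bidirectional curve fitting versus DMSO.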

[18] = ATG_PXRE_CIS: Attagene CIS-FACTORIAL HepG2 Assay for human Pregnane X Receptor Element (PXRE) (AID 2282957); conditions: HepG2 Attagene CIS-FACTORIAL PXRE reporter, mRNA; actives raise or lower the signal
Outline: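 Bidirectional activity, baselined to DMSO, derived from reporter mRNA fluorescence (RT-PCR plus capillary electrophoresis) in HepG2 cells bearing cis-promoter reporter units, 24 h exposure.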

[19] = ATG_Sox_CIS: Attagene CIS-FACTORIAL HepG2 Assay for human SRY-box transcription factor (SOX) (AID 2282960); conditions: HepG2 Attagene cis-factorial SOX reporter, mRNA; actives raise or lower the signal
Outline: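 After 24 h of chemical treatment, transfected HepG2 reporter cells are lysed for total RNA. Transcript levels come from RT-PCR with labelled primer extension and capillary electrophoresis, analysed bidirectionally versus DMSO.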

[20] = molecular target: Androgen receptor (Homo sapiens) (UniProt P10275); assay: ATG_AR_TRANS: Attagene TRANS-FACTORIAL HepG2 Assay for human Androgen Receptor (AR) (AID 2282973; active = hit-call score of the fitted dose curve at least 0.9, where 1 is the maximum); conditions: HepG2 Attagene TRANS-FACTORIAL AR reporter transcription
Androgen receptor (Homo sapiens), sequence (P10275 whole entry, looked up, the tested form may be a part): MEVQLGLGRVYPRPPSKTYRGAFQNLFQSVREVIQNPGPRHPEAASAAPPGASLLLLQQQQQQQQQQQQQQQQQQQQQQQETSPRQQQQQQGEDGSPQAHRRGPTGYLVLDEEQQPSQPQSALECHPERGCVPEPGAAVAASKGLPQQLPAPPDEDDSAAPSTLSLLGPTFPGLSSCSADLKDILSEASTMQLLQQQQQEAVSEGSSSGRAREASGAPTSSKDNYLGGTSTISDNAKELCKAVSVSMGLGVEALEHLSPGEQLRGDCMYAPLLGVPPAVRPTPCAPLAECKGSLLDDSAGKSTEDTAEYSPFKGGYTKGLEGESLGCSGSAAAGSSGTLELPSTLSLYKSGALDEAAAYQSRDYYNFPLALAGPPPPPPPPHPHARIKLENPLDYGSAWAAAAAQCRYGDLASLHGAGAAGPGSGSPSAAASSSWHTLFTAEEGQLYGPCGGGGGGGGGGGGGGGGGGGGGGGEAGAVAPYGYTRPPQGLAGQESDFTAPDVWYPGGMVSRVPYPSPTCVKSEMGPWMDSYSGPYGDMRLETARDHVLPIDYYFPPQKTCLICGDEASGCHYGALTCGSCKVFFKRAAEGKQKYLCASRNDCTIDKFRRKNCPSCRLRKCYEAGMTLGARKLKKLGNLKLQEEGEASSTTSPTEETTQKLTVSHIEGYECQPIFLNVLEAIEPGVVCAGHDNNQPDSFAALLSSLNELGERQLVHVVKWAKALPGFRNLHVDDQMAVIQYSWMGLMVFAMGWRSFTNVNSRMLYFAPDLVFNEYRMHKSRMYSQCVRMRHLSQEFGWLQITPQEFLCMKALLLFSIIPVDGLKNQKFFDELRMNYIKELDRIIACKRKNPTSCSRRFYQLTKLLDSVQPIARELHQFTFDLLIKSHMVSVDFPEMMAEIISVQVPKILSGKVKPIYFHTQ
Outline: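 Chimeric nuclear receptor–Gal4 activity was assessed in human HepG2 hepatocytes after 24 h chemical dosing. Induced reporter mRNA was detected via labelled RT-PCR fragments on capillary electrophoresis, and gain of signal was analysed against DMSO.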

Compound: O=c1c2ccccc2c(=O)c2c1cc(Cl)c1[nH]c3c([nH]c12)c(Cl)cc1c(=O)c2ccccc2c(=O)c13
- outcome [1]: inactive
- outcome [2]: inactive
- outcome [3]: inactive
- outcome [4]: inactive
- outcome [5]: inactive
- AC50 [6]: 26.1 µM (active)
- outcome [7]: inactive
- outcome [8]: inactive
- outcome [9]: inactive
- outcome [10]: inactive
- outcome [11]: inactive
- outcome [12]: inactive
- outcome [13]: inactive
- outcome [14]: inactive
- outcome [15]: inactive
- outcome [16]: inactive
- outcome [17]: inactive
- AC50 [18]: 11.2 µM (active)
- outcome [19]: inactive

Compound: COc1ncc(F)c2nc(S(=O)(=O)Nc3c(F)cccc3F)nn12
- outcome [1]: inactive
- outcome [2]: inactive
- outcome [3]: inactive
- outcome [4]: inactive
- outcome [5]: inactive
- outcome [6]: inactive
- outcome [7]: inactive
- outcome [8]: inactive
- outcome [9]: inactive
- outcome [10]: inactive
- outcome [11]: inactive
- outcome [12]: inactive
- outcome [13]: inactive
- outcome [14]: inactive
- outcome [15]: inactive
- outcome [16]: inactive
- outcome [17]: inactive
- AC50 [18]: 15.3 µM (active)
- outcome [19]: inactive

Compound: SCc1ccco1
- outcome [1]: inactive
- AC50 [2]: 62.8 µM (active)
- outcome [3]: inactive
- AC50 [4]: 52 µM (active)
- outcome [5]: inactive
- outcome [6]: inactive
- outcome [7]: inactive
- outcome [8]: inactive
- outcome [9]: inactive
- outcome [10]: inactive
- outcome [11]: inactive
- outcome [12]: inactive
- outcome [13]: inactive
- outcome [14]: inactive
- outcome [15]: inactive
- outcome [16]: inactive
- outcome [17]: inactive
- AC50 [18]: 27.7 µM (active)
- outcome [19]: inactive
- outcome [20]: inactive

Compound: Cc1ncc(C[n+]2csc(CCO)c2C)c(N)n1
- outcome [1]: inactive
- outcome [2]: inactive
- outcome [3]: inactive
- outcome [4]: inactive
- outcome [5]: inactive
- outcome [6]: inactive
- outcome [7]: inactive
- outcome [8]: inactive
- outcome [9]: inactive
- outcome [10]: inactive
- outcome [11]: inactive
- outcome [12]: inactive
- outcome [13]: inactive
- outcome [14]: inactive
- outcome [15]: inactive
- outcome [16]: inactive
- outcome [17]: inactive
- outcome [18]: inactive
- outcome [19]: inactive

Compound: CC(C)(Cl)Cl
- outcome [1]: inactive
- outcome [2]: inactive
- outcome [3]: inactive
- outcome [4]: inactive
- outcome [5]: inactive
- outcome [6]: inactive
- outcome [7]: inactive
- outcome [8]: inactive
- outcome [9]: inactive
- outcome [10]: inactive
- outcome [11]: inactive
- outcome [12]: inactive
- outcome [13]: inactive
- outcome [14]: inactive
- outcome [15]: inactive
- outcome [16]: inactive
- outcome [17]: inactive
- outcome [18]: inactive
- outcome [19]: inactive
